# Reference: PubChem BioAssay AID371 (SRMLSC, 2006)
# The whole screen tested about 3,300 compounds, of which about 280 (8.5%) were called active. This excerpt belongs to a sample that is enriched for actives. A number with no mark means an inactive call.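 The calls were made as follows: active = mean growth inhibition over the two runs of 50% or more; inactive = mean growth inhibition under 50%.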
# Test: A549 NSCLC cell proliferation inhibitors – ATP luminescence, human non-small cell lung line, primary screen (AID 371);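 also: compound exposure lasted 72 h before the ATP read; 0% = untreated cell signal and 100% = no luminescence left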
# Settings: at 10 µM, active compounds read high
row,Compound,growth inhibition
1,Cn1c(N2CCOCC2)nc2c1c(=O)n(Cc1ccc(Cl)c(Cl)c1)c(=O)n2C,36.7%
2,COC(=O)c1cc(Br)c(=O)n(-c2cc(C)on2)c1,5.44%
3,CCn1cc(C(=O)NCCCN(C)C)c(=O)c2cc(F)c(N3CCN(C)CC3)cc21,8.61%
4,Cc1nnc2n(Cc3ccccc3)c(=O)c3c4c(sc3n12)COC(C(C)C)C4 (stereo not given),72.3% (active)
5,Cc1cc(N/C=C/C(=O)c2cccc3ccccc23)no1,40.5%
6,COc1cc(C2C(C#N)=C(N)Oc3cc(N)ccc32)cc(OC)c1OC (stereo not given),51.6% (active)
7,Cc1cc(=O)n(CCC(=O)O)c2ccccc12,0.16%
8,Nc1nnnn1N=C1CCCCC1,-2.31%
9,CCOC(=O)CSc1nnc(C)c(=O)[nH]1,2.53%
10,CNCCCN1c2ccccc2CCc2ccccc21,39.1%
11,CCc1[nH]c(=O)c(C#N)c2c1CCCC2,2.12%
12,CSc1nc2sc3c(c2c2nnnn12)CC(C)(C)OC3,9.43%
13,CN(Cc1ccccc1)Cc1c[nH]c2ccccc12,5.38%
14,Cc1nc(NS(=O)(=O)c2ccccc2)sc1NC(=O)OC(C)C,3.58%
15,O=C1OC(N2CCN(C/C=C/c3ccccc3)CC2)c2ccccc21 (stereo not given),7.88%
16,c1ccc(-c2nnc(OCCN3CCOCC3)c3ccccc23)cc1,-0.08%
17,COc1ccccc1C1CC(c2ccc(Cl)cc2)Nc2nc(N)nn21 (stereo not given),8.72%
18,CCN(CC)CCCN1C(=O)C(=O)/C(=C(/O)c2ccc3c(c2)CC(C)O3)C1c1cccnc1 (stereo not given),1.89%
19,CCCc1cc(C(=O)Cc2ccc(F)cc2)c(O)cc1O,89.5% (active)
20,CC1(C)Cc2c(C#N)c(NCCc3ccccc3)nc(-c3ccco3)c2CO1,1.2%
21,N/C(CCCN1CCCCC1)=N/O,-8.24%
22,COc1ccccc1-c1nnc2sc(C3CCCCC3)nn12,24.4%
23,COc1cc(/C=C/C(=O)CC(=O)/C=C/c2ccc(O)c(OC)c2)ccc1O,75.3% (active)
24,C=CCNc1nc(-c2cccc(OC)c2O)nc2ccccc12,24.3%
25,CCC(=O)N(Cc1cccs1)C1CCOC(C)(C)C1 (stereo not given),3.04%

row,Compound,growth inhibition
1,O=c1c(O)c(-c2ccc(O)cc2O)oc2cc(O)cc(O)c12,4.21%
2,CCCCC(=O)O[C@]1(C(=O)CO)CC[C@H]2[C@@H]3CCC4=CC(=O)CC[C@]4(C)[C@H]3[C@@H](O)C[C@@]21C,21.6%
3,N#CC1=C2SCC(O)(c3ccccc3)N2C(=O)CC1c1ccccc1 (stereo not given),61.5% (active)
4,OCCOCCNc1ncnc2c1cnn2-c1ccccc1,5.28%
5,COc1ccc(CCn2c(=N)c(C(=O)NCc3ccco3)cc3c(=O)n4ccccc4nc32)cc1,61.2% (active)
6,N#Cc1nc(-c2cccs2)oc1NCc1ccc2c(c1)OCO2,51.8% (active)
7,CC1(C)Cc2c(C#N)c(SCCC#N)nc(N3CCOCC3)c2CS1,26.4%
8,CO[C@H]1C[C@@H]2CC[C@@H](C)[C@@](O)(O2)C(=O)C(=O)N2CCCC[C@H]2C(=O)O[C@H]([C@H](C)C[C@@H]2CC[C@@H](O)[C@H](OC)C2)CC(=O)[C@H](C)C=C(C)[C@@H](O)[C@@H](OC)C(=O)[C@H](C)C[C@H](C)C=CC=CC=C1C,65.2% (active)
9,CCN(CC)CCCN1C(=O)C(O)=C(C(=O)c2ccc(C)o2)C1c1ccc(C)o1 (stereo not given),5.46%
10,COc1cc2c(C(=O)N3CCN(c4ccccc4)CC3)c(C)oc2cc1Br,60.9% (active)
11,CCOc1ccc(C2=Nn3c(nnc3-c3ccccn3)SC2)cc1,42.3%
12,COCCCNc1nc2c(c(=O)[nH]c(=O)n2C)n1CC(O)COc1ccccc1 (stereo not given),13.7%
13,COc1ccc(-c2oc3ncn4nc(COc5ccccc5)nc4c3c2-c2ccc(OC)cc2)cc1,10.6%
14,CNC(=O)c1cc2ccccc2o1,-3.18%
15,Cn1c(=O)n(Cc2ccccc2)c(=O)c2c1nc(NCC1CCCO1)n2Cc1ccccc1 (stereo not given),45.3%
16,CCCSc1nnc2n(Cc3ccccc3)c(=O)c3c4c(sc3n12)CCC4,13.6%
17,COC(=O)C(NC(C)=O)(Nc1ccc(Br)cc1)C(=O)OC,36.9%
18,CC(=O)NC(=O)Nc1sc(=S)n(C)c1C,-19.1%
19,c1cncc(-c2nnc3sc(-c4ccco4)nn23)c1,3.63%
20,Cc1cc(C)n(S(=O)(=O)Cc2ccccc2)n1,6%
21,CCOC(=O)N1CCC(=C2c3ccc(Cl)cc3CCc3cccnc32)CC1,65.8% (active)
22,CCN(CC)CCNC(=O)c1c(C)oc2cc(Br)c(OC)cc12,29.2%
23,CC(C)OC(=O)[C@H]1[C@H](c2ccc(Cl)cc2)[C@@](C#N)(C(N)=O)[C@@H]2C=CC(C(N)=O)=CN21,6.9%
24,c1ccc(CN2CCN(c3ncnc4c3[nH]c3ccccc34)CC2)cc1,63% (active)
25,O=C(O)c1ccc(COc2c(F)c(F)c(F)c(F)c2F)o1,3.65%
